Experiment [1] relates to P. falciparum NF54-pfs16-GFP early (I-III) stage gametocytes. Briefly: relative % inhibition of viable gametocyte number; higher = more gametocytocidal. The following applies: stage: early (I-III) gametocyte, incubation 72 h. The method in brief: (§1)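 Viable gametocytes were counted by confocal imaging as elongated GFP objects carrying MitoTracker Red signal above a cut-off, after 72 h of compound exposure (5 or 0.5 µM) at 37°C in 5% CO2 and 5% O2 and overnight staining. The NF54 pfs16-GFP gametocytes had been magnet-isolated at early (I/IIa, day 2) or late (day 8) stage and plated at 10% parasitaemia, 0.1% haematocrit in 384-well poly-D-lysine imaging plates. Relative inhibition was normalised to vehicle and positive-control wells within each plate.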

Experiment [2] has as its system P. falciparum NF54-pfs16-GFP late (IV-V) stage gametocytes. The experiment is described as above. The conditions noted are these: stage: late (IV-V) gametocyte, incubation 72 h. The method in brief:
as §1

For `COc1ccc(C(=O)Nc2ccc3nc(N4CCCCC4)cc(C)c3c2)cc1OC`, the relative % inhibition in experiment [1] (0.5 µM) is -8%; in experiment [1] (5 µM) it was 7.62%; in experiment [2] (0.5 µM), 3.3%; in experiment [2] (5 µM) it was 51.2%.
The matching figures for `CCOc1ccc(Nc2ccnc3cc(Cl)ccc23)cc1`: -5.49%, -2.53%, 14.7% and 14.7%.
In the same order, the values of `COc1ccc(CCn2c(=N)c(C(=O)NCc3cccnc3)cc3c(=O)n4cccc(C)c4nc32)cc1` are 45.1%, 70.9%, -7.36% and 11.2%.
The matching figures for `COc1ccc(C(O)(CCC(C)C)C(CN2CCOCC2)c2ccc(Cl)cc2)cc1` (centres undefined): 6.71%, 94.3%, 12.1% and 25%.
Take `COCCNC(=O)c1ccc(OC2CCN(Cc3ccc(F)c(F)c3)CC2)c(Cl)c1`: the relative % inhibition was 7.61% in experiment [1] (0.5 µM), -0.414% in experiment [1] (5 µM), 14.2% in experiment [2] (0.5 µM) and 39.9% in experiment [2] (5 µM).
The matching figures for `COc1ccc(CCN2C(=O)c3[nH]nc(-c4cc(Cl)c(C)cc4O)c3C2c2ccccc2F)cc1` (centres undefined): 1.69%, -0.844%, 30.2% and 51.9%.
For the molecule `COc1ccccc1N=C1C(=O)c2ccccc2C(O)=C1N1CCCCC1`, the relative % inhibition was 21.8% in experiment [1] (0.5 µM), 44.6% in experiment [1] (5 µM), -11.2% in experiment [2] (0.5 µM) and 10.5% in experiment [2] (5 µM).
As to `O=C(Nc1ccc(CN2CCOCC2)cc1)c1ccc(-c2cc(Cl)ccc2Cl)o1`, the relative % inhibition in experiment [1] (0.5 µM) is -3.41%; in experiment [1] (5 µM), 20.9%; in experiment [2] (0.5 µM), -18.1%; in experiment [2] (5 µM), 21.4%.
The matching figures for `CCCc1c(C)nc2ccccc2c1O`: -8.06%, 15.7%, 56.5% and 72.3%.
For `CCOC(=O)C1=C(C)N=c2sc(=Cc3cc(Cl)ccc3O)c(=O)n2C1c1ccc(OC)cc1` (centres undefined), the relative % inhibition in experiment [1] (0.5 µM) was determined as 105%; in experiment [1] (5 µM), 108%; in experiment [2] (0.5 µM) it was 94.5%; in experiment [2] (5 µM) it was 103%.
In the same order, the values of `FC(F)(F)c1ccc(Nc2nnnc3ccccc23)cc1` are 7.13%, 2.85%, 25% and 7.26%.
With `CC1CC(C)CN(C(=O)c2ccc(Cl)cc2Cl)C1` (centres undefined), the relative % inhibition in experiment [1] (0.5 µM) was -0.883%; in experiment [1] (5 µM) it was -4.96%; in experiment [2] (0.5 µM), 1.4%; in experiment [2] (5 µM), 3.37%.
On to `CCN1CCN(c2c(C(=O)c3ccccc3)cnc3cc(OC)c(OC)cc23)CC1`, for which the relative % inhibition was 2.47% in experiment [1] (0.5 µM), -13.5% in experiment [1] (5 µM), 12.1% in experiment [2] (0.5 µM) and -8.91% in experiment [2] (5 µM).
In the same order, the values of `CN1C=C(c2ccc3ccccc3n2)C(c2c[nH]c3ccccc23)c2ccccc21` (centres undefined) are 16.1%, 49.6%, 19.8% and 34.8%.
The matching figures for `O=C(CCc1ccccc1)c1ccccc1OCC(O)CN1CCCCC1` (centres undefined): 12.7%, 96.8%, 15% and 48.2%.
Regarding `CCN(CC)CCNc1ncnc2c1[nH]c1ccc(Cl)cc12`, the relative % inhibition in experiment [1] (0.5 µM) came to 14.5%; in experiment [1] (5 µM) it was 79.1%; in experiment [2] (0.5 µM), 2.71%; in experiment [2] (5 µM), 24.8%.
For `COc1ccc(CCNC(=O)c2cc(S(=O)(=O)N3CC(C)CC(C)C3)ccc2Sc2ccc(F)cc2)cc1OC` (centres undefined), the relative % inhibition was 10.1% in experiment [1] (0.5 µM), -11.3% in experiment [1] (5 µM), 17.9% in experiment [2] (0.5 µM) and 20.1% in experiment [2] (5 µM).
With `c1ccc(CNc2nc(Nc3ccccc3)nc3ccccc23)cc1`, the relative % inhibition in experiment [1] (0.5 µM) amounted to 65.9%; in experiment [1] (5 µM), 97%; in experiment [2] (0.5 µM), 57.9%; in experiment [2] (5 µM), 86.1%.
The matching figures for `Oc1ccc2ccccc2c1CNc1nc2ccccc2[nH]1`: 11%, 66.5%, 6.29% and 12%.
`CCOC(=O)c1c(C)n(-c2ccccc2)c2ccc(OC(=O)c3cc(OC)c(OC)c(OC)c3)cc12`: the relative % inhibition in experiment [1] (0.5 µM) is 17.7%; in experiment [1] (5 µM), -2.44%; in experiment [2] (0.5 µM) it was -15.1%; in experiment [2] (5 µM), -2.38%.
On to `O=C(NC1CCCCC1)C(c1cccs1)N(CCc1ccccc1)C(=O)c1ccco1` (centres undefined), for which the relative % inhibition is 0.574% in experiment [1] (0.5 µM), 17.5% in experiment [1] (5 µM), 5.55% in experiment [2] (0.5 µM) and 6.74% in experiment [2] (5 µM).
In the same order, the values of `COc1ccc(C2N(C)c3ccccc3N2C)cc1` are 24.6%, 30.9%, 17.9% and -2.47%.
In the case of `CCN(CC)CCCNc1nc(-c2ccc(Cl)cc2)nc2ccccc12`, the relative % inhibition came out at 11.6% in experiment [1] (0.5 µM), 96.5% in experiment [1] (5 µM), 13.1% in experiment [2] (0.5 µM) and 23.5% in experiment [2] (5 µM).
In the same order, the values of `Oc1c2c(nc3ccccc13)CCCC2` are 9.29%, -7.51%, 26.9% and 90.8%.
The matching figures for `CCCCOC(=O)c1ccc(Nc2cc(C)nc3ccc(OC)cc23)cc1`: -28.1%, 70%, 13.1% and 18.5%.
As for `CCOc1ccccc1NC(=O)CN1CCN(C(=O)c2ccco2)CC1`, the relative % inhibition in experiment [1] (0.5 µM) was 11.3%; in experiment [1] (5 µM), 9%; in experiment [2] (0.5 µM), -18.2%; in experiment [2] (5 µM), -2.45%.
As for `COc1cccc(C(=O)NC(c2ccc(C)cc2)c2cc(Cl)c3cccnc3c2O)c1` (centres undefined), the relative % inhibition in experiment [1] (0.5 µM) worked out at 12.4%; in experiment [1] (5 µM) it was 82.5%; in experiment [2] (0.5 µM), 46.5%; in experiment [2] (5 µM), 65.2%.
Take `CCOC(=O)c1cnc2c(C)cc(C)cc2c1Nc1ccc(OC)c(OC)c1`: the relative % inhibition in experiment [1] (0.5 µM) is 2.37%; in experiment [1] (5 µM), 7.56%; in experiment [2] (0.5 µM), -4.75%; in experiment [2] (5 µM) it was 3.59%.
On to `Cc1cc(C=C2SC(=Nc3ccccc3)N(C3CCCC3)C2=O)c(C)n1-c1ccc(Cl)cc1`, for which the relative % inhibition in experiment [1] (0.5 µM) was 15%; in experiment [1] (5 µM) it was 2.67%; in experiment [2] (0.5 µM) it was -2.31%; in experiment [2] (5 µM), 31.2%.
For the molecule `OC(CNC1CCCC1)Cn1c2ccccc2c2ccccc21` (centres undefined), the relative % inhibition in experiment [1] (0.5 µM) worked out at 15.6%; in experiment [1] (5 µM), 91.7%; in experiment [2] (0.5 µM), 24.2%; in experiment [2] (5 µM), 66%.
In the case of `CC(C)(C)CC(C)(C)NCC(O)COc1ccc2c(c1)CCC2` (centres undefined), the relative % inhibition in experiment [1] (0.5 µM) is -11.4%; in experiment [1] (5 µM) it was 78.8%; in experiment [2] (0.5 µM), 17.6%; in experiment [2] (5 µM) it was 20.4%.
In the same order, the values of `O=C(Nc1ccc(-c2nc3cc(NC(=O)c4ccc(Cl)cc4)ccc3[nH]2)cc1)c1ccc(Cl)cc1` are 6.74%, 48.5%, -5.09% and 24.8%.
Take `COc1cc(C(=O)Nc2nc3c(cc4c5c(cccc53)CC4)s2)cc(OC)c1OC`: the relative % inhibition in experiment [1] (0.5 µM) was 5.49%; in experiment [1] (5 µM), 13.9%; in experiment [2] (0.5 µM) it was 12.4%; in experiment [2] (5 µM), 5.43%.
As for `O=C(Nc1cccc(-c2nc3ccccc3[nH]2)c1)c1cccc(NC(=O)c2ccco2)c1`, the relative % inhibition was 12.9% in experiment [1] (0.5 µM), 20.8% in experiment [1] (5 µM), -1.52% in experiment [2] (0.5 µM) and 0.95% in experiment [2] (5 µM).
In the same order, the values of `CCOC(=O)c1cnc2ccc(OC)cc2c1NCc1ccccc1` are 26.4%, 17.1%, 10.1% and 2.07%.
In the same order, the values of `CCN1CCN(Cc2ccc(NC(=O)c3cc4ccc5cccnc5c4[nH]3)cc2)CC1` are 21.1%, 59.1%, -6.9% and 3.45%.
